# Reference: the supplement of paper PMC8285479
# Structures can show the parent of a compound that is named as a salt. ± gives the standard deviation of the averaged measurements. In all, about 1,900 compounds were measured (“normalised cell viability (NPI; 0 = phenylarsine oxide control, 1 = DMSO control)”: median about 1, lowest 2% from about 0.039 on). Only a selection was taken, and the lowest values are over-represented in it overall.
# System: NCI-H1944
# Assay: normalised cell viability (NPI; 0 = phenylarsine oxide control, 1 = DMSO control) (fraction of DMSO control); NCI-H1944 is a non-small cell lung cancer line; higher = more viable cells (less compound toxicity)
# Details: 6 days
# [1] = glucocorticoid arm: hydrocortisone 2.75 uM co-treatment, compound 1 µM
# [2] = glucocorticoid arm: hydrocortisone 2.75 uM co-treatment, compound 5 µM
# [3] = glucocorticoid arm: hydrocortisone 2.75 uM pre-treated 2 days and continued, compound 1 µM
# [4] = glucocorticoid arm: hydrocortisone 2.75 uM pre-treated 2 days and continued, compound 5 µM
# [5] = glucocorticoid arm: vehicle, compound 1 µM
# [6] = glucocorticoid arm: vehicle, compound 5 µM
# 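Note: CTB read-out in 384-well plates, triplicate wells, NPI normalised per plate against 1 µM phenylarsine oxide (0) and 0.1% DMSO (1) controls.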
SMILES,normalised cell viability [1],normalised cell viability [2],normalised cell viability [3],normalised cell viability [4],normalised cell viability [5],normalised cell viability [6]
CN[C@@H]1C[C@H]2O[C@@](C)([C@@H]1OC)n1c3ccccc3c3c4c(c5c6ccccc6n2c5c31)C(=O)NC4 [Staurosporine],0.0825 ± 0.0098,0.0186 ± 0.003,0.246 ± 0.01,0.0923 ± 0.017,0.0216 ± 0.0022,0.00445 ± 0.0013
"C[C@@H](N)Cc1cnc[nH]1 [Histamine, R(-)-alpha-methyl-, dihydrochloride]",0.997 ± 0.0027,0.997 ± 0.011,1,0.994 ± 0.014,0.9917 ± 0.0045,0.9963 ± 0.0032
NC(CP(=O)(O)O)C(=O)O (racemic) [(±)-2-Amino-3-phosphonopropionic acid],0.993 ± 0.0066,0.9903 ± 0.0093,1.005 ± 0.0087,1 ± 0.013,0.9877 ± 0.0049,0.998 ± 0.013
"CCc1c(C(=O)OC)ncc2[nH]c3cc(OC)c(OC)cc3c12 [Methyl 6,7-dimethoxy-4-ethyl-beta-carboline-3-carboxylate]",1.01 ± 0.016,1.023 ± 0.0058,1.01 ± 0.01,1.03 ± 0.01,0.9997 ± 0.0091,1.003 ± 0.0058
COc1cc(CC(C)N)c(OC)cc1I (racemic) [(±)-DOI hydrochloride],1.01 ± 0.01,0.983 ± 0.023,0.998 ± 0.013,1.02 ± 0.01,0.998 ± 0.0035,0.994 ± 0.004
Oc1ncc(N(CCCl)CCCl)c(O)n1 [Uracil mustard],0.972 ± 0.007,1.06 ± 0.011,1.043 ± 0.0058,1.033 ± 0.0058,0.244 ± 0.021,1.01 ± 0.011
C[C@@]12C(=O)OC(=O)[C@]1(C)[C@H]1CC[C@@H]2O1 [Cantharidin],0.9967 ± 0.0035,0.00641 ± 0.0033,1.05 ± 0.021,0.12 ± 0.057,0.9873 ± 0.0032,0.00459 ± 0.0027
"CN(N=O)c1ccc(O)c(O)c1 [Me-3,4-dephostatin]",1.017 ± 0.0058,1.01 ± 0.017,1.007 ± 0.0058,1.05 ± 0.086,1.01 ± 0.011,1.02 ± 0.01
CCCN1CCC[C@@H](c2cccc(C#N)c2)C1 [S(-)-DS 121 hydrochloride],1.017 ± 0.0058,0.972 ± 0.034,1.01 ± 0.01,0.985 ± 0.033,1.02,1.04 ± 0.047
NCc1cc(O)no1 [Muscimol hydrobromide],1.006 ± 0.0069,0.993 ± 0.015,1.01 ± 0.013,0.992 ± 0.031,1.01,1.003 ± 0.0061
CCCN1CCC[C@@H]2Cc3n[nH]cc3C[C@H]21 (racemic) [(±)-Quinpirole dihydrochloride],1.013 ± 0.0058,1.01 ± 0.036,0.893 ± 0.19,1.03 ± 0.01,1.013 ± 0.0058,1.01 ± 0.011
CCCN1CCC[C@@H]2Cc3n[nH]cc3C[C@H]21 [(-)-Quinpirole hydrochloride],0.982 ± 0.006,0.992 ± 0.018,0.867 ± 0.22,1.01 ± 0.016,0.985 ± 0.0087,0.9927 ± 0.0045
CCN(CCCl)CCOC(C)=O [Acetylethylcholine mustard hydrochloride],1.01 ± 0.015,1.02 ± 0.034,1.01 ± 0.013,1.11 ± 0.061,0.995 ± 0.0046,1.01 ± 0.015
N.N.[Cl][Pt][Cl] [Cisplatin],,,1.01,,,
Cn1c(CCCC(=O)O)nc2cc(N(CCCl)CCCl)ccc21 [bendamustine hydrochloride],1.02 ± 0.011,0.348 ± 0.02,1.007 ± 0.0058,0.7867 ± 0.0031,0.9937 ± 0.006,0.0218 ± 0.0032
"O=[N+]([O-])c1ccc(O[C@@H]2O[C@H](CO)[C@@H](O)[C@H](O)[C@H]2F)c([N+](=O)[O-])c1 [2,4-Dinitrophenyl 2-fluoro-2-deoxy-beta-D-glucopyranoside]",0.9917 ± 0.004,0.989 ± 0.02,0.991 ± 0.023,0.974 ± 0.03,0.9807 ± 0.0021,0.9817 ± 0.0064
Cc1o[nH]c(=O)c1CC(N)C(=O)O (racemic) [(±)-AMPA hydrobromide],0.995 ± 0.016,0.983 ± 0.016,0.999 ± 0.0095,0.994 ± 0.025,0.982 ± 0.0027,0.98 ± 0.007
"CC(N)c1cccc(Cl)c1Cl (racemic) [(±)-2,3-Dichloro-alpha-methylbenzylamine hydrochloride]",1.006 ± 0.0075,1.02 ± 0.011,1.003 ± 0.0064,1.013 ± 0.0058,0.9993 ± 0.0097,1.001 ± 0.0081
CCCCN1[C@@H]2CC[C@H]1CC(OC(c1ccc(F)cc1)c1ccc(F)cc1)C2 (some centres not stated) [JHW 007 hydrochloride],0.969 ± 0.017,0.629 ± 0.055,0.987 ± 0.011,0.969 ± 0.011,0.993 ± 0.003,0.228 ± 0.12
"CC(N)C(O)c1ccc(O)c(O)c1 (single isomer, unassigned; (-)) [(-)-alpha-Methylnorepinephrine]",1.01 ± 0.012,0.971 ± 0.044,0.995 ± 0.013,0.958 ± 0.034,0.9967 ± 0.0058,0.9977 ± 0.0032
C/C=C(/C)C(=O)O[C@H]1C(C)=C2[C@H]([C@@H]1OC(=O)CCCCCCC)[C@@](C)(OC(C)=O)C[C@H](OC(=O)CCC)[C@@]1(O)[C@H]2OC(=O)[C@@]1(C)O [Thapsigargin],0.0778 ± 0.015,0.0411 ± 0.016,0.215 ± 0.062,0.101 ± 0.029,0.0393 ± 0.014,0.00585 ± 0.0031
Clc1ccc(N2CC3CCC(C2)N3)nn1,1.003 ± 0.0064,0.979 ± 0.012,0.9903 ± 0.0074,0.9827 ± 0.004,0.9863 ± 0.0075,0.9843 ± 0.0086
C[C@@H]1O[C@@H](O[C@H]2C[C@@H](O)[C@]3(CO)[C@H]4[C@H](O)C[C@]5(C)[C@@H]([C@@H]6COC(=O)C6)CC[C@]5(O)[C@@H]4CC[C@]3(O)C2)[C@H](O)[C@H](O)[C@H]1O [Dihydroouabain],1.027 ± 0.0058,0.0138 ± 0.013,1.01 ± 0.015,0.143 ± 0.081,0.98 ± 0.017,0.00677 ± 0.002
C[C@@H]1O[C@@H](O[C@H]2C[C@@H](O)[C@]3(CO)[C@H]4[C@H](O)C[C@]5(C)[C@@H](C6=CC(=O)OC6)CC[C@]5(O)[C@@H]4CC[C@]3(O)C2)[C@H](O)[C@H](O)[C@H]1O [Ouabain],0.00947 ± 0.006,0.00628 ± 0.0019,0.0931 ± 0.013,0.07 ± 0.028,0.00711 ± 0.0021,0.00424 ± 0.002

SMILES,normalised cell viability [1],normalised cell viability [2],normalised cell viability [3],normalised cell viability [4],normalised cell viability [5],normalised cell viability [6]
NC(CCP(=O)(O)O)C(=O)O (racemic) [(±)-2-Amino-4-phosphonobutyric acid],0.9883 ± 0.0042,0.998 ± 0.0017,1.01 ± 0.014,1 ± 0.042,0.9923 ± 0.0071,0.9973 ± 0.0025
N[C@H](C(=O)O)c1cc(O)no1 (racemic) [(±)-Ibotenic acid],1.002 ± 0.0072,1 ± 0.032,0.991 ± 0.024,1.04 ± 0.096,0.9837 ± 0.0055,0.987 ± 0.012
Oc1cc2c(cc1O)[C@H]1c3ccccc3CN[C@@H]1CC2 (racemic) [Dihydrexidine hydrochloride],1.002 ± 0.0068,0.995 ± 0.005,1.002 ± 0.0076,0.994 ± 0.018,0.9917 ± 0.0059,0.9897 ± 0.0031
CS(=N)(=O)CC[C@H](N)C(=O)O (stereo partly drawn) [L-Methionine sulfoximine],1.003 ± 0.0058,1.01 ± 0.024,0.998 ± 0.01,0.948 ± 0.093,0.9987 ± 0.0023,1 ± 0.013
"NC(Cn1oc(=O)[nH]c1=O)C(=O)O (single isomer, unassigned; (+)) [(+)-Quisqualic acid]",1.01 ± 0.01,0.973 ± 0.028,1.01 ± 0.031,1.01 ± 0.021,1.01 ± 0.012,1.005 ± 0.0087
CN1CCN(c2ccc([N+](=O)[O-])c3no[n+]([O-])c23)CC1,0.984 ± 0.015,1.04 ± 0.011,0.993 ± 0.0076,1.01 ± 0.01,0.984 ± 0.011,0.988 ± 0.01
O=C(N[C@H]1CN2CCC1CC2)c1ccc(Cl)cc1,1.02 ± 0.01,1.01 ± 0.022,1.023 ± 0.0058,1.02 ± 0.015,0.998 ± 0.0035,1.013 ± 0.0058
O=c1[nH]c2ccc(Cl)cc2c(N[C@@H]2CN3CCC2CC3)c1-c1nc2ccccc2[nH]1,0.43 ± 0.0081,0.0244 ± 0.0034,0.717 ± 0.02,0.0576 ± 0.015,0.0195 ± 0.0053,0.00294 ± 0.0014
C[C@@]12N[C@@H](Cc3ccccc31)c1ccccc12 [(-)-MK 801 Maleate],1.023 ± 0.0058,1.02,1.02 ± 0.011,1.03 ± 0.015,1.01,1.01
C[C@@]12N[C@@H](Cc3ccccc31)c1ccccc12 [(-)-MK-801 hydrogen maleate],1.01 ± 0.01,1.02 ± 0.026,1.013 ± 0.0058,1.05 ± 0.094,0.992 ± 0.0092,1 ± 0.017
CC1Cc2cc3c(cc2C(c2ccc(N)cc2)=NN1)OCO3 (configuration not stated),1.01 ± 0.01,1.02 ± 0.021,1.01,1.01 ± 0.037,0.9943 ± 0.0035,0.9943 ± 0.006
COc1ccc2c(c1)[C@@]13CCCC[C@H]1[C@@H](C2)NCC3 [3-Methoxymorphinan hydrochloride],1.013 ± 0.0058,0.989 ± 0.03,1.02 ± 0.015,1.06 ± 0.058,1.003 ± 0.0058,1.01 ± 0.01
CC1(C(=O)O)C2CCC(O2)C1(C)C(=O)O (configuration not stated) [Cantharidic Acid],0.983 ± 0.016,0.0223 ± 0.0017,1.06 ± 0.015,0.137 ± 0.087,0.965 ± 0.025,0.0108 ± 0.0036
O=C(O)[C@@H]1[C@H](C(=O)O)[C@H]2CC[C@@H]1O2 [Endothall],1.01 ± 0.01,1.05 ± 0.01,1.007 ± 0.0058,1.07 ± 0.015,0.9967 ± 0.0025,1.007 ± 0.0058
C[C@@H]1O[C@H](C[N+](C)(C)C)C[C@H]1O (racemic) [(±)-Muscarine chloride],1.02 ± 0.011,1.03 ± 0.035,1.01 ± 0.015,1.05 ± 0.085,0.9963 ± 0.0047,1 ± 0.014
OC1CCCCC1N1CCC(c2ccccc2)CC1 (racemic) [(±)-Vesamicol hydrochloride],0.9747 ± 0.0049,0.91 ± 0.021,0.875 ± 0.21,0.978 ± 0.022,0.9897 ± 0.0025,0.9897 ± 0.0076
CC[C@@]1(O)C(=O)OCc2c1cc1n(c2=O)Cc2cc3ccccc3nc2-1 [(S)-(+)-Camptothecin],0.066 ± 0.014,0.00107 ± 0.0017,0.328 ± 0.025,0.0202 ± 0.0036,0.0279 ± 0.0022,-0.000721 ± 0.0022
Cc1ccccc1-n1c(Cn2cnc3c(N)ncnc32)nc2cccc(C)c2c1=O,1.003 ± 0.0058,1.02 ± 0.028,1 ± 0.015,1.02 ± 0.031,1 ± 0.017,1.01 ± 0.011
C=CCN1CC[C@]23CCCC[C@H]2[C@H]1Cc1ccc(O)cc13 [Levallorphan tartrate],1 ± 0.0089,1 ± 0.023,1.003 ± 0.0058,1.06 ± 0.064,0.9917 ± 0.0025,0.863 ± 0.23
N=C(NCCC[C@H](N)C(=O)O)N[N+](=O)[O-] [NG-Nitro-L-arginine],1.003 ± 0.0058,1.01 ± 0.022,1.01 ± 0.017,0.86 ± 0.24,1 ± 0.012,1.001 ± 0.0085
C=CCN1CCc2cccc3c2[C@H]1Cc1ccc(O)c(O)c1-3 [R(-)-N-Allylnorapomorphine hydrobromide],0.992 ± 0.0052,0.949 ± 0.0089,0.988 ± 0.011,0.968 ± 0.02,0.9917 ± 0.0042,0.9757 ± 0.0015
CNc1ccc2oc(C[C@H]3O[C@@]4(CC[C@H]3C)O[C@H]([C@H](C)C(=O)c3ccc[nH]3)[C@H](C)C[C@H]4C)nc2c1C(=O)O [Calcimycin],0.909 ± 0.018,0.0265 ± 0.002,1.01 ± 0.013,0.0205 ± 0.0037,0.91 ± 0.036,0.0377 ± 0.014
NC(CCCCCP(=O)(O)O)C(=O)O (racemic) [(±)-2-Amino-7-phosphonoheptanoic acid],0.98 ± 0.012,0.9763 ± 0.0025,0.9903 ± 0.005,0.97 ± 0.013,0.9873 ± 0.004,0.972 ± 0.0072
